# Laboratory results: the supplement of paper PMC10037445
# Whole data set: some 2,900 compounds, median “NF-kB SEAP reporter activity, fold change vs agonist alone” near 0.99, cut for the highest 2% near 2.6. The sample holds the highest values, similar compounds and a random draw of the others, so the mix is not that of the screen.
# Assays:
# [1] = tested on: RAW-Dual; experiment: NF-kB SEAP reporter activity, fold change vs agonist alone; higher = enhanced NF-kB activity
# Procedure, shortened: (§1)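 RAW-Dual macrophages were seeded in DMEM at 50,000 cells/well in 384-well plates, given 50 nL of library stock by pin tool, and given a PRR agonist 1 h later. Plates were held at 37 °C, 5% CO2 for 20 hours, after which supernatant was read for IRF by QuantiLuc luminescence and for NF-κB by QuantiBlue absorbance at 620 nm. Reporter activity is expressed as fold change over wells that received agonist alone. A well was called cytotoxic when IncuCyte confluency fell below 70% of agonist controls in both mask sets.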
# [2] = tested on: RAW-Dual; experiment: NF-kB SEAP reporter activity, fold change vs agonist alone; cytotoxicity flag (confluency mask): not cytotoxic; higher = enhanced NF-kB activity
# Procedure, shortened: as §1
# [3] = tested on: RAW-Dual; experiment: NF-kB SEAP reporter activity, fold change vs agonist alone; cytotoxicity flag (confluency mask): cytotoxic (confluency <70% of control); higher = enhanced NF-kB activity
# Procedure, shortened: as §1
# [4] = library stock concentration (final ~1000-fold dilution): 10 mM, cytotoxicity flag (confluency mask): not cytotoxic, agonist: Imiquimod (TLR7) […]
# [5] = library stock concentration (final ~1000-fold dilution): 10 mM, cytotoxicity flag (confluency mask): not cytotoxic, agonist: MPLA (TLR4) […]
# [6] = agonist: ODN 1826 (TLR9) 0.5 ug/mL
# [7] = agonist: Pam2CSK4 (TLR2/6) 0.1 ug/mL
# [8] = agonist: Pam3CSK4 (TLR2/1) 0.1 ug/mL
smiles,measurement,setting,value
COc1cccc(NC(=O)/C=C/c2ccc(Cl)cc2)c1,NF-kB SEAP reporter activity,[1]; [4],1.02
same,NF-kB SEAP reporter activity,[1]; [5],1.04
CC(=O)Oc1cc2c(s1)CCN(C(C(=O)C1CC1)c1ccccc1F)C2.Cl (stereo not drawn) (library stock concentration (final ~1000-fold dilution): 10 mM),NF-kB SEAP reporter activity,[2]; agonist: LPS (TLR4) 0.1 ug/mL,0.766
same,NF-kB SEAP reporter activity,[2]; [6],0.821
same,NF-kB SEAP reporter activity,[2]; [7],0.958
same,NF-kB SEAP reporter activity,[2]; [8],0.688
CC(=O)Oc1cc2c(s1)CCN(C(C(=O)C1CC1)c1ccccc1F)C2.Cl (stereo not drawn),NF-kB SEAP reporter activity,[1]; [5],0.869
C=CC(=O)N1CC/C(=C\c2ccc(F)c([N+](=O)[O-])c2)C(=O)/C(=C/c2ccc(F)c([N+](=O)[O-])c2)C1,NF-kB SEAP reporter activity,[1]; [4],0.151
same,NF-kB SEAP reporter activity,[1]; [5],0.267
C=CC(=O)N1CC/C(=C\c2ccc(F)c([N+](=O)[O-])c2)C(=O)/C(=C/c2ccc(F)c([N+](=O)[O-])c2)C1 (library stock concentration (final ~1000-fold dilution): 10 mM),NF-kB SEAP reporter activity,[2]; agonist: LPS (TLR4) 0.1 ug/mL,0.222
same,NF-kB SEAP reporter activity,[2]; [6],0.198
same,NF-kB SEAP reporter activity,[2]; [7],0.0699
same,NF-kB SEAP reporter activity,[2]; [8],0.144
CC1CNC(=O)c2cnn3ccc(nc23)NC(C)c2cc(F)ccc2O1 (stereo not drawn) (library stock concentration (final ~1000-fold dilution): 10 mM),NF-kB SEAP reporter activity,[2]; agonist: LPS (TLR4) 0.1 ug/mL,1.58
same,NF-kB SEAP reporter activity,[2]; [6],0.9
same,NF-kB SEAP reporter activity,[2]; [7],0.5
same,NF-kB SEAP reporter activity,[2]; [8],0.422
CC1CNC(=O)c2cnn3ccc(nc23)NC(C)c2cc(F)ccc2O1 (stereo not drawn),NF-kB SEAP reporter activity,[1]; [4],0.753
same,NF-kB SEAP reporter activity,[1]; [5],0.916
N#Cc1cc(-c2ccnc(Nc3ccc(N4CCOCC4)cc3)n2)ccc1OC1CCOCC1 (library stock concentration (final ~1000-fold dilution): 10 mM),NF-kB SEAP reporter activity,[2]; agonist: LPS (TLR4) 0.1 ug/mL,0.526
same,NF-kB SEAP reporter activity,[2]; [6],1.39
same,NF-kB SEAP reporter activity,[2]; [7],0.463
same,NF-kB SEAP reporter activity,[2]; [8],3.66
O=C(Nc1ccc(-c2ccnc(Nc3ccc(N4CCOCC4)cc3)n2)cc1)C1CCCN1 (stereo not drawn) (library stock concentration (final ~1000-fold dilution): 10 mM),NF-kB SEAP reporter activity,[2]; agonist: LPS (TLR4) 0.1 ug/mL,1.86
same,NF-kB SEAP reporter activity,[2]; [6],0.272
same,NF-kB SEAP reporter activity,[2]; [7],1.05
same,NF-kB SEAP reporter activity,[2]; [8],1.67
O=C(Nc1ccc(-c2ccnc(Nc3ccc(N4CCOCC4)cc3)n2)cc1)C1CCCN1 (stereo not drawn),NF-kB SEAP reporter activity,[1]; [4],1.6
same,NF-kB SEAP reporter activity,[1]; [5],2.46
N#Cc1cc(-c2ccnc(Nc3ccc(N4CCOCC4)cc3)n2)ccc1OC1CCOCC1,NF-kB SEAP reporter activity,[1]; [4],1.85
same,NF-kB SEAP reporter activity,[1]; [5],2.02
N#CCNC(=O)c1ccc(-c2ccnc(Nc3ccc(N4CCOCC4)cc3)n2)cc1,NF-kB SEAP reporter activity,[1]; [4],1.02
same,NF-kB SEAP reporter activity,[1]; [5],0.925
N#CCNC(=O)c1ccc(-c2ccnc(Nc3ccc(N4CCOCC4)cc3)n2)cc1 (library stock concentration (final ~1000-fold dilution): 10 mM),NF-kB SEAP reporter activity,[2]; agonist: LPS (TLR4) 0.1 ug/mL,0.233
same,NF-kB SEAP reporter activity,[2]; [6],1.01
same,NF-kB SEAP reporter activity,[2]; [7],0.233
same,NF-kB SEAP reporter activity,[2]; [8],1.08
CN1CCN(CC(=O)N2c3ccccc3C(=O)Nc3cccnc32)CC1.Cl.Cl (library stock concentration (final ~1000-fold dilution): 10 mM water),NF-kB SEAP reporter activity,[2]; agonist: LPS (TLR4) 0.1 ug/mL,1.25
same,NF-kB SEAP reporter activity,[2]; [6],1.15
same,NF-kB SEAP reporter activity,[2]; [7],1.16
same,NF-kB SEAP reporter activity,[2]; [8],1.06
CN1CCN(CC(=O)N2c3ccccc3C(=O)Nc3cccnc32)CC1.Cl.Cl,NF-kB SEAP reporter activity,"[1]; library stock concentration (final ~1000-fold dilution): 10 mM water, cytotoxicity flag (confluency mask): not cytotoxic, agonist: Imiquimod (TLR7) […]",0.949
same,NF-kB SEAP reporter activity,"[1]; library stock concentration (final ~1000-fold dilution): 10 mM water, cytotoxicity flag (confluency mask): not cytotoxic, agonist: MPLA (TLR4) […]",1.01
Cl.O=S(=O)(c1cccc2c(I)cccc12)N1CCCNCC1,NF-kB SEAP reporter activity,[1]; [4],0.797
same,NF-kB SEAP reporter activity,[1]; [5],1.12
Cl.O=S(=O)(c1cccc2c(I)cccc12)N1CCCNCC1 (library stock concentration (final ~1000-fold dilution): 10 mM),NF-kB SEAP reporter activity,[2]; agonist: LPS (TLR4) 0.1 ug/mL,0.746
same,NF-kB SEAP reporter activity,[2]; [6],0.722
same,NF-kB SEAP reporter activity,[2]; [7],0.626
same,NF-kB SEAP reporter activity,[2]; [8],0.568
CONC(=O)Nc1ccc(-c2sc3c(c2CN(C)C)c(=O)n(-c2ccc(OC)nn2)c(=O)n3Cc2c(F)cccc2F)cc1,NF-kB SEAP reporter activity,"[1]; library stock concentration (final ~1000-fold dilution): 10 mM, cytotoxicity flag (confluency mask): cytotoxic (confluency <70% of control), agonist: Imiquimod (TLR7) […]",2.02
same,NF-kB SEAP reporter activity,"[1]; library stock concentration (final ~1000-fold dilution): 10 mM, cytotoxicity flag (confluency mask): cytotoxic (confluency <70% of control), agonist: MPLA (TLR4) […]",2.5
CONC(=O)Nc1ccc(-c2sc3c(c2CN(C)C)c(=O)n(-c2ccc(OC)nn2)c(=O)n3Cc2c(F)cccc2F)cc1 (library stock concentration (final ~1000-fold dilution): 10 mM),NF-kB SEAP reporter activity,[3]; agonist: LPS (TLR4) 0.1 ug/mL,3.39
same,NF-kB SEAP reporter activity,[3]; [6],0.26
same,NF-kB SEAP reporter activity,[3]; [7],1.01
same,NF-kB SEAP reporter activity,[3]; [8],1.88
CC(C)CCNC(=O)C(CC(C)C)NC(=O)C1OC1C(=O)O (stereo not drawn) (library stock concentration (final ~1000-fold dilution): 10 mM),NF-kB SEAP reporter activity,[2]; agonist: LPS (TLR4) 0.1 ug/mL,1.03
same,NF-kB SEAP reporter activity,[2]; [6],1.02
same,NF-kB SEAP reporter activity,[2]; [7],1
same,NF-kB SEAP reporter activity,[2]; [8],1.19
CC(C)CCNC(=O)C(CC(C)C)NC(=O)C1OC1C(=O)O (stereo not drawn),NF-kB SEAP reporter activity,[1]; [4],0.94
same,NF-kB SEAP reporter activity,[1]; [5],1.17
Br.NC(=O)C(c1ccccc1)(c1ccccc1)C1CCN(CCc2ccc3c(c2)CCO3)C1 (stereo not drawn),NF-kB SEAP reporter activity,[1]; [4],1.02
same,NF-kB SEAP reporter activity,[1]; [5],0.984
Br.NC(=O)C(c1ccccc1)(c1ccccc1)C1CCN(CCc2ccc3c(c2)CCO3)C1 (stereo not drawn) (library stock concentration (final ~1000-fold dilution): 10 mM),NF-kB SEAP reporter activity,[2]; agonist: LPS (TLR4) 0.1 ug/mL,0.967
same,NF-kB SEAP reporter activity,[2]; [6],0.467
same,NF-kB SEAP reporter activity,[2]; [7],0.82
same,NF-kB SEAP reporter activity,[2]; [8],0.919
C=C1CCC2C(C)(CO)C(O)CC[C@@]2(C)[C@@H]1C/C=C1/C(=O)OCC1O (stereo partly drawn) (library stock concentration (final ~1000-fold dilution): 10 mM),NF-kB SEAP reporter activity,[2]; agonist: LPS (TLR4) 0.1 ug/mL,0.32
same,NF-kB SEAP reporter activity,[2]; [6],0.206
same,NF-kB SEAP reporter activity,[2]; [7],0.0769
same,NF-kB SEAP reporter activity,[2]; [8],0.161
C=C1CCC2C(C)(CO)C(O)CC[C@@]2(C)[C@@H]1C/C=C1/C(=O)OCC1O (stereo partly drawn),NF-kB SEAP reporter activity,[1]; [4],0.287
same,NF-kB SEAP reporter activity,[1]; [5],0.305
